The test system of assay [1] is Plasmodium falciparum Sir2 (PF13_0152, Sir2A). Put plainly: Plasmodium falciparum Sir2A binding compounds – biochemical, small-molecule microarray, 635 nm fluorescence, primary screen (AID 1098).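 Note: score merges spot fluorescence intensity with its signal-to-noise ratio.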 The conditions noted are these: fluorescence 635 nm, higher = more signal.
Assay [2] in a line: probe aDKK1 binding to arrayed compounds – biochemical, biotinylated probe, 635/667 nm fluorescence, primary screen (AID 1099).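 Note: score merges 667nm spot fluorescence with signal to noise across triplicate slides; reference of the scale not given here.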 The conditions noted are these: small-molecule microarray, higher = more signal.
Assay [3] in a line: probe aCHRDL2 binding to arrayed compounds – biochemical, biotinylated probe, 635/667 nm fluorescence, primary screen (AID 1100). Particulars: small-molecule microarray, higher = more signal.
A short description of assay [4]: change in splice reporter luminescence, either direction, cell-based, HEK293, spliceosome inhibition project, primary screen (AID 1101).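 Note: HEK293 cells carrying a splicing-competent luciferase reporter gene; test concentration not given here.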 The conditions noted are these: HEK293 splicing luciferase reporter, 24 h, higher = more signal, called active from +8 up or from −8 down.
Assay [5] concerns the target Fibroblast growth factor 10 (Homo sapiens) (UniProt O15520). Put plainly: compounds binding fibroblast growth factor 10 – biochemical, small-molecule microarray, 635 nm fluorescence, primary screen (AID 1102). Particulars: FGF10 binding, fluorescence 635 nm, higher = more signal.
Assay [6] concerns glycogen synthase kinase-3 (GSK3A per assay name; protocol says GSK3B). Put plainly: compounds binding glycogen synthase kinase-3 – biochemical, small-molecule microarray, 635 nm fluorescence, GSK3A, primary screen (AID 1103). Note: the record names both GSK3A and GSK3B. The conditions noted are these: fluorescence 635 nm, higher = more signal.
Assay [7] deals with Epidermal growth factor receptor (Homo sapiens) (UniProt P00533). Put plainly: compounds binding epidermal growth factor receptor – biochemical, small-molecule microarray, 635 nm fluorescence, primary screen (AID 1104).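 Note: score merges 667 nm emission intensity with spot signal to noise over triplicate slides.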 Particulars: EGFR binding, higher = more signal.
Assay [8] addresses Follistatin-related protein 3 (Homo sapiens) (UniProt O95633). Put plainly: compounds binding follistatin-related protein 3 – biochemical, small-molecule microarray, 635 nm fluorescence, primary screen (AID 1105).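 Note: score merges emission near 667 nm and signal to noise per printed spot across three slides.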 Particulars: FSTL3 binding, higher = more signal.
The target of assay [9] is Dickkopf-related protein 1 (Homo sapiens) (UniProt O94907). Put plainly: small molecules binding DKK1 protein – biochemical, small-molecule microarray, 635 nm fluorescence scan, primary screen (AID 1106).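 Note: score merges emission near 667 nm with signal to noise over three replicate slides.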 Particulars: higher = more signal.
The subject of assay [10] is Inhibin beta A chain (activin A). Put plainly: small molecules binding activin A – biochemical, small-molecule microarray, 635 nm fluorescence scan, primary screen (AID 1107).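 Note: mouse activin A protein probed at 4.33 µg/mL on printed slides; score merges bound-protein fluorescence near 667 nm with spot signal-to-noise.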 Particulars: INHBA, higher = more signal.

Calls of active or inactive are those of the source.

Sequence of Dickkopf-related protein 1 (Homo sapiens) (O94907 whole entry, looked up): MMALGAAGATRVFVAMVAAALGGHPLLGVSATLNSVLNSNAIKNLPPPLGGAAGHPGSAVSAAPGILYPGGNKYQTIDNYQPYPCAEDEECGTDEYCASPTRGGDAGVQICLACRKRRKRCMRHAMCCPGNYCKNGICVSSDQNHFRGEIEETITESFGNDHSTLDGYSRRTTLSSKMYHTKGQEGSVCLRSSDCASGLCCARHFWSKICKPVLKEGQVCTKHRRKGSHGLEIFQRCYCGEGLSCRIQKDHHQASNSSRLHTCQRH
Sequence of Epidermal growth factor receptor (Homo sapiens) (P00533 whole entry, looked up): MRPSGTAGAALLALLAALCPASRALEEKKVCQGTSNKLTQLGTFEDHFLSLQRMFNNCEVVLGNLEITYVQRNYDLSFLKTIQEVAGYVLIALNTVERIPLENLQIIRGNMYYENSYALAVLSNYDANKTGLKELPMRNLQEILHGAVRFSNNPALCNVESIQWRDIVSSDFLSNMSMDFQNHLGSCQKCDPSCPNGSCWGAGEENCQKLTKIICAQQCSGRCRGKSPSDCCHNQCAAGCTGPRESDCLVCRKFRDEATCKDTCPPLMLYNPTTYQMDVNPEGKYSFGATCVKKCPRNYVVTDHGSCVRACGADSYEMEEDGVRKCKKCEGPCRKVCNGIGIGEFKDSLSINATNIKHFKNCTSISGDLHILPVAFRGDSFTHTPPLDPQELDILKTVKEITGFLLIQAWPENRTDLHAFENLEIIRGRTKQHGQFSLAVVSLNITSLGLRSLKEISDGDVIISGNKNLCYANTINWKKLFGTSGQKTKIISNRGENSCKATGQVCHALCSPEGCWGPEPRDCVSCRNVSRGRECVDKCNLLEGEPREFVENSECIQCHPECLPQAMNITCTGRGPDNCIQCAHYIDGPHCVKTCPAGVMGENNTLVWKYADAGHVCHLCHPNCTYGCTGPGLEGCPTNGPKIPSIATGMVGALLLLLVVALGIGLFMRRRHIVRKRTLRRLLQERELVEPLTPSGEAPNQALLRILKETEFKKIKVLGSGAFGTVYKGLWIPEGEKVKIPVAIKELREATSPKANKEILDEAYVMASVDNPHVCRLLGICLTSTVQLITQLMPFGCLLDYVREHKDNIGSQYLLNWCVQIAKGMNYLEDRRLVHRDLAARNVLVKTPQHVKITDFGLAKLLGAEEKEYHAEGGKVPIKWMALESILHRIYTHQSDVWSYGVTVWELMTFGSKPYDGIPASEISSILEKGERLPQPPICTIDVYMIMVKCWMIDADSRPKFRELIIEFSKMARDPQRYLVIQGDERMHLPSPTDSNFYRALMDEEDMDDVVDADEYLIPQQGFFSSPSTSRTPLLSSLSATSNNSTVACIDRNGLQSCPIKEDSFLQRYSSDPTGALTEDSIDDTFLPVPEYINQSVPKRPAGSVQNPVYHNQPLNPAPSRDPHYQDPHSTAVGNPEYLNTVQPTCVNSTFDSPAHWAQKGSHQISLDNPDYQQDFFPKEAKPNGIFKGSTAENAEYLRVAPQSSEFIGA
Sequence of Fibroblast growth factor 10 (Homo sapiens) (O15520 whole entry, looked up): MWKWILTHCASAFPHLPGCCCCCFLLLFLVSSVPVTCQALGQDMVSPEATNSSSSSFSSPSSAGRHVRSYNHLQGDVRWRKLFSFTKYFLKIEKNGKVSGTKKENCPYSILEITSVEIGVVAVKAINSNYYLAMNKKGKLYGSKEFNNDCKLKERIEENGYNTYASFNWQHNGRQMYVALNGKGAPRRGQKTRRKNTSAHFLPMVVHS
Sequence of Follistatin-related protein 3 (Homo sapiens) (O95633 whole entry, looked up): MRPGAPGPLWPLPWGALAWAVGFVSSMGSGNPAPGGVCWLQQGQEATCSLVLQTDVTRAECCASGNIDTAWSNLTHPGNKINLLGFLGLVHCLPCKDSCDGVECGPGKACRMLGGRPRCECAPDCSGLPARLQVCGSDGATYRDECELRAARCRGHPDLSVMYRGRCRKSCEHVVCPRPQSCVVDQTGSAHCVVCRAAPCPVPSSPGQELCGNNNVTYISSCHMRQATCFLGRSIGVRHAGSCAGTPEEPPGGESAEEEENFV

`C[N+](C)(C)CCCCNC(=O)[C@@H]1C[C@@H]2C(=O)N[C@@H](Cc3ccccc3)C(=O)N2[C@@H]1c1cccc(OCCO)c1`: the composite z-score is 1.32 in [1]; -0.0907 in assay [2]; 0.361 in assay [3]; 0.849 in assay [5]; -0.494 in [6]; -0.35 in assay [7]. Further, the composite z-score was 0.683 in assay [8], 1.49 in assay [9] and -0.15 in assay [10]. Moreover, the z-score in assay [4] is -0.379 (inactive).

With `[N-]=[N+]=Nc1ccccc1[C@H]1OC(c2ccc(OCCCO)cc2)=N[C@@]1(CCS(=O)(=O)c1ccccc1)C(=O)NCC(O)CO` (stereo not given in full), the composite z-score is 1.47 in assay [1]; 0.766 in assay [2]; 0.95 in assay [3]; 1.24 in [5]; 0.933 in [6]; -0.214 in assay [7]. In addition, the composite z-score in [8] is 0.505; in assay [9] it was -0.415; in assay [10], 0.899. Moreover, the z-score in [4] was -0.662 (inactive).

With `NCCCCCNC(=O)[C@@H]1C[C@@H]2C(=O)N[C@@H](Cc3ccccc3)C(=O)N2[C@@H]1c1ccc(O)cc1`, the composite z-score in assay [1] is 1.14; in assay [2], -0.0335; in assay [3] it was 0.475; in assay [5], 1.11; in [6], 1.17; in assay [7] it was 0.632. Moreover, the composite z-score in [8] stood at 1.37; in assay [9], 0.484; in [10], 0.609. In addition, the z-score in [4] was 1.31 (inactive).

Consider `C[C@@]1([C@@H](NC(=O)c2ccc(-c3ccccc3)cc2)c2ccc(Cl)cc2)C[C@H]1C1CCCCC1`, for which the composite z-score in [1] amounted to 0.78; in [2], 1.13; in assay [3], 1.07; in assay [5], 0.575; in assay [6] it was 0.787; in assay [7], 0.0292. Further, the composite z-score in assay [8] was 0.313; in assay [9] it was -0.131; in [10], 0.387. The z-score in assay [4] was -1.82 (inactive).

As for `C=CCOC(=O)[C@H]1[C@@H]2C(=O)O[C@@H](c3ccccc3)[C@@H](c3ccccc3)N2[C@@H](c2ccc(OCCOC(=O)[C@@H]3C[C@@H]4C(=O)N[C@@H](CCCCNC(C)=O)C(=O)N4[C@@H]3c3ccc(O)cc3)cc2)[C@]12C(=O)Nc1ccccc12`, the composite z-score in [1] is 1.65; in assay [2], -0.208; in assay [3] it was -0.187; in assay [5], 0.768; in assay [6], 1.3; in assay [7], 0.673. Also, the composite z-score is 1.28 in [8], 0.783 in assay [9] and 0.152 in assay [10]. In addition, in assay [4], the z-score is -0.0104 (inactive).

For the compound `COC(=O)[C@@]1(Cc2ccc(F)cc2)[C@H]2c3cc(C(=O)N(C)C)n(Cc4ccc(Cl)c(C(F)(F)F)c4)c3C[C@H]2CN1C(=O)c1ccccc1`, the composite z-score in assay [1] amounted to 0.546; in assay [2] it was 1.6; in assay [3], 1.46; in assay [5], 0.336; in [6] it was 1.31; in assay [7], 0.175. Besides, the composite z-score in assay [8] was 0.923; in assay [9], -0.473; in assay [10], 0.651. Also, the z-score in assay [4] was -2.25 (inactive).

For `O=C(NC1CC1)[C@@H]1c2ccccc2C(=O)N(Cc2ccccc2Cl)[C@H]1c1ccc(CO)cc1`, the composite z-score is 0.814 in assay [1]; 0.893 in assay [2]; 1.02 in [3]; 0.474 in assay [5]; 1.24 in assay [6]; 0.186 in assay [7]. Also, the composite z-score in assay [8] amounted to 0.654; in assay [9], 0.63; in assay [10] it was 1.17. Further, the z-score in assay [4] was -0.544 (inactive).

On to `CCOC(=O)C[C@H]1[C@H](OC(=O)c2ccc(C(=O)c3ccccc3)cc2)[C@@H](NC(=O)c2ccccc2)c2cc(OCCCO)ccc2N1C(=O)Cc1ccc(OC)cc1`, for which the composite z-score was -0.0032 in assay [1]; 0.234 in [2]; 0.586 in [3]; 0.131 in assay [5]; 0.0916 in assay [6]; 0.285 in assay [7]. Moreover, the composite z-score in assay [8] is 0.0514; in assay [9], -0.0269; in assay [10], 0.811. Moreover, in [4], the z-score is 0.0989 (inactive).

For `NC(=O)NCC#Cc1ccc2c(c1)[C@]1(C(=O)N2)[C@H](c2ccccc2OCCO)N2[C@H](c3ccccc3)[C@H](c3ccccc3)OC(=O)[C@H]2[C@@H]1C(=O)Nc1nc2ccccc2s1`, the composite z-score in [1] was 0.134; in assay [2] it was -0.0335; in assay [3], 0.483; in [5], 0.271; in [6], -0.175; in [7] it was -0.209. The composite z-score came out at 0.429 in assay [8], 0.0336 in assay [9] and 0.52 in assay [10]. For the same compound, the z-score in [4] was 0.663 (inactive).

Regarding `CCOC(=O)C1=CC[C@@H](c2ccccc2)N(S(=O)(=O)c2ccc(C)cc2)[C@H]1c1ccccc1C`, the composite z-score came to 1.42 in assay [1]; 0.311 in [2]; 0.431 in [3]; 0.607 in assay [5]; 0.683 in assay [6]; 0.375 in assay [7]. Also, the composite z-score in assay [8] came out at 1.05; in assay [9], 0.349; in assay [10], 0.97. Besides, the z-score in assay [4] was -0.876 (inactive).

In the case of `C=CC[C@@]1(C(=O)NCCN2CCOCC2)N=C(c2ccc(OCCCO)cc2)O[C@@H]1c1ccccc1N=[N+]=[N-]`, the composite z-score in assay [1] is 0.241; in [2] it was 1.09; in [3], 1.03; in [5], 0.0038; in assay [6], -0.142; in assay [7] it was 0.539. For the same compound, the figures for the composite z-score in [8], in [9] and in assay [10] were 0.255, -0.0358 and 1.72, respectively. Moreover, in assay [4], the z-score is -0.656 (inactive).

As for `C=CCC(OC(C)=O)[C@@H]1[C@@H](N(Cc2ccc(-c3cccc(C(F)(F)F)c3)o2)C(=O)c2ccc(C)cc2)c2cc(OCCCO)ccc2N1C(=O)Cc1ccc2ccccc2c1` (stereo not given in full), the composite z-score is -0.291 in [1]; -0.183 in assay [2]; 0.314 in assay [3]; -0.0662 in assay [5]; -1.46 in [6]; -0.206 in [7]. In addition, the composite z-score in assay [8] was -0.458; in [9], -0.214; in [10], 1.14. The z-score in assay [4] is -0.337 (inactive).

Turning to `Cc1ccc(S[C@]2(C(=O)NCCCN(C)C)CC(=O)N(Cc3ccccc3C(F)(F)F)[C@@H]2c2ccc(CO)cc2)cc1`, the composite z-score in assay [1] is -1.14; in assay [2], 0.631; in assay [3], 0.95; in assay [5] it was -0.904; in assay [6] it was -0.761; in [7] it was -0.636. Moreover, the composite z-score in assay [8] is -1.47; in [9], -0.798; in assay [10], 0.94. Also, in assay [4], the z-score is 0.375 (inactive).

These data come from PubChem BioAssay.
